Laboratory results: PubChem BioAssay
For some assays here: Entries with a potency or affinity are not part of this list. Active and inactive are the calls of the source. Unless noted, the rule behind the calls is not given here.

What was measured:
[1] = antimalarial activity against Dd2 strain (AID 2302;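 active = growth inhibition above 50% at the single 2 µM test dose, taken to imply half-maximal potency below 2 µM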;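 note: 0% = DMSO untreated growth and 100% = chloroquine plus artemisinin killed control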); details: P. falciparum Dd2 in RBCs, LDH growth readout, 72 h; at 2 µM; hits give high values
[2] = HepG2 cytotoxicity, primary screen, cytotoxicity control for P. falciparum antimalarial project, cell-based, ATP luminescence (AID 2303;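 active = inhibition above 50%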;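 note: 0% = DMSO wells and 100% = digitonin-killed cells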); details: HepG2 viability, 24-48 h, at 10 µM, hits give high values
[3] = target: L-lactate dehydrogenase (Plasmodium falciparum (isolate CDC / Honduras)) (UniProt Q27743); experiment: PfLDH activity inhibition – cell lysate, 3D7 strain, counter-screen for P. falciparum growth inhibition project (AID 2304);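 note: 0% = vehicle and 100% = reference inhibitor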; details: P. falciparum 3D7 crude extract, LDH APAD/NBT absorbance; at 2 µM; hits give high values
[4] = inhibition of 3D7 malaria parasite growth – strain 3D7 (AID 2306);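 note: 0% = DMSO wells and 100% = chloroquine plus artemisinin control wells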; details: P. falciparum 3D7 erythrocytic growth, LDH absorbance, 72 h; at 2 µM; hits give high values
[5] = target: Calcium-dependent protein kinase 1 (Plasmodium falciparum (isolate 3D7)) (UniProt P62344); experiment: PfCDPK1 kinase inhibitors, biochemical, TCAMS library (AID 1159585; cut-off not given, nearly all actives have IC50 up to about 0.98 µM;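 note: inhibitors leave more ATP so luminescence rises with inhibition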); details: recombinant PfCDPK1, Kinase-Glo ATP depletion luminescence
[6] = target: Plasmodium falciparum protein kinase 6 (PK6, PF3D7_1337100) (UniProt Q8IDW1); experiment: PfPK6 kinase inhibitors, biochemical, TCAMS library (AID 1159586); details: recombinant PfPK6, Kinase-Glo ATP depletion luminescence
[7] = target: Protein kinase 7 (PK7), Plasmodium falciparum 3D7 (PF3D7_0213400) (UniProt Q7YTF7); experiment: inhibition of Plasmodium PK7 catalytic activity – biochemical, TCAMS antimalarial set, Kinase-Glo luminescence (AID 1159587); details: recombinant PfPK7, Kinase-Glo ATP depletion luminescence
[8] = target: Calcium-dependent protein kinase 4 (Plasmodium falciparum (isolate 3D7)) (UniProt Q8IBS5); experiment: PfCDPK4 kinase inhibitors, biochemical, TCAMS library (AID 1159588; cut-off not given, nearly all actives have IC50 up to about 0.91 µM); details: recombinant PfCDPK4, Kinase-Glo ATP depletion luminescence
Chain of Calcium-dependent protein kinase 4 (Plasmodium falciparum (isolate 3D7)) (Q8IBS5 whole entry, looked up): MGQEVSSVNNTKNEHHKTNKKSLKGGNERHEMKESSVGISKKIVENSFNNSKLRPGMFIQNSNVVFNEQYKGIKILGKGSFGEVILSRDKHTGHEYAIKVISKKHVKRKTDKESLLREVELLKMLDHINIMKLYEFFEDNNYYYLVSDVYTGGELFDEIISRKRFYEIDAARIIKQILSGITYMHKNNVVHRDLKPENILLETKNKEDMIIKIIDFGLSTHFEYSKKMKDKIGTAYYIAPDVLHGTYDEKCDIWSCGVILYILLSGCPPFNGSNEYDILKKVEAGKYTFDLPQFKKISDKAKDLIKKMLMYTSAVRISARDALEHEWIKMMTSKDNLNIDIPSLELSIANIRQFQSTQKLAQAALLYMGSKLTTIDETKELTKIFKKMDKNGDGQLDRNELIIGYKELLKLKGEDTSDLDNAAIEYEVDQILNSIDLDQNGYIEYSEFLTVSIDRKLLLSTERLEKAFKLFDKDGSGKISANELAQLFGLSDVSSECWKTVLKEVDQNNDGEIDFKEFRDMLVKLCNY

Chain of L-lactate dehydrogenase (Plasmodium falciparum (isolate CDC / Honduras)) (Q27743 whole entry, looked up): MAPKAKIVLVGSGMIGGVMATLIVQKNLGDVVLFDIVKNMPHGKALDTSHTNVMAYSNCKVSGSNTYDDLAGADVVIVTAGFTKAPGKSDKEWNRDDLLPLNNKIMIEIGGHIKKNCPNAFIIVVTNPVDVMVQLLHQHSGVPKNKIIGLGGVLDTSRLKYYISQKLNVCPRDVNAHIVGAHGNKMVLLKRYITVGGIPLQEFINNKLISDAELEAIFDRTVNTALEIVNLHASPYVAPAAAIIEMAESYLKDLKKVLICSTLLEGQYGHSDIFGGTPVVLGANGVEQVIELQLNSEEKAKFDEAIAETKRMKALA
Chain of Calcium-dependent protein kinase 1 (Plasmodium falciparum (isolate 3D7)) (P62344 whole entry, looked up): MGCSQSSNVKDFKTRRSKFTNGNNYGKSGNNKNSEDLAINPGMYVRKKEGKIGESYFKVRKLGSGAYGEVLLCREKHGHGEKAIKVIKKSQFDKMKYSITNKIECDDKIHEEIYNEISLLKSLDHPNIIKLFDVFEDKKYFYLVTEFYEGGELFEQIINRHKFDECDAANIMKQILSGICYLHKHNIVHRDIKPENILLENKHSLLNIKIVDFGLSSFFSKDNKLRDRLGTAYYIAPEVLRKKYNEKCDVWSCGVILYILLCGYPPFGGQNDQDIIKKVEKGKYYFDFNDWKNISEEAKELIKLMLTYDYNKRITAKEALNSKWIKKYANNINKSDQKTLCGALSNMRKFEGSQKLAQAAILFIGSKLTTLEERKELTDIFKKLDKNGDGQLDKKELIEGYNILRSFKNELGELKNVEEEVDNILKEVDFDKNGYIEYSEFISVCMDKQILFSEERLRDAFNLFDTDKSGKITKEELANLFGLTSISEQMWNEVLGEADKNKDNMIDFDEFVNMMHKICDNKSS
Chain of Plasmodium falciparum protein kinase 6 (PK6, PF3D7_1337100) (Q8IDW1 1-305): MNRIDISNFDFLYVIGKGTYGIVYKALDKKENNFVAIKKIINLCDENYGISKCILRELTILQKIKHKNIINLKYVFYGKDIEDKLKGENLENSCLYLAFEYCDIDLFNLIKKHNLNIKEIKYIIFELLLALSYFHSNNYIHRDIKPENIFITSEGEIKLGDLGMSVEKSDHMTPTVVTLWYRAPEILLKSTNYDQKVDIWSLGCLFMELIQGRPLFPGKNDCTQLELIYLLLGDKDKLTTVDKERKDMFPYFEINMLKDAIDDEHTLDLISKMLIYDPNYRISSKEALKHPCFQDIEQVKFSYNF
Chain of Protein kinase 7 (PK7), Plasmodium falciparum 3D7 (PF3D7_0213400) (Q7YTF7 1-343): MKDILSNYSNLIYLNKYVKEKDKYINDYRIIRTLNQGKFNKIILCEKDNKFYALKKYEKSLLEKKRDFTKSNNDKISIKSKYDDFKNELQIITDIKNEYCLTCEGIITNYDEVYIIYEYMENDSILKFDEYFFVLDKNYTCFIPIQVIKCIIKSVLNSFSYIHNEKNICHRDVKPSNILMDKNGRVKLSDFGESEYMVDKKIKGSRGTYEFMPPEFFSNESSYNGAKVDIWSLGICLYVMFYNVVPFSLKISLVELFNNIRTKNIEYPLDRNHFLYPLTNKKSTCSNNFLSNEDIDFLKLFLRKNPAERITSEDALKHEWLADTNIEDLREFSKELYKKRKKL

O=C(Nc1ccc(CN2CCOCC2)cc1)c1ccc(-c2ccc(Br)cc2)o1
inactive: growth inhibition [1] -4% | inhibition [2] 3% | inhibition [3] -2% | outcome [5] | outcome [6] | outcome [7] | outcome [8]
active: growth inhibition [4] 92%

Cc1nn(-c2ccccc2)c2c1C(c1ccc(C(C)C)cc1)N1C(=N2)N(Cc2ccccc2)c2ccccc21 (stereo not given)
inactive: growth inhibition [1] 37% | inhibition [2] 7% | inhibition [3] -7% | outcome [5] | outcome [6] | outcome [7] | outcome [8]
active: growth inhibition [4] 95%

CC(=O)N(C)c1ccc(C(=O)Nc2cccc(-c3cccc(-c4nc5ccc(C(F)(F)F)cc5[nH]4)c3)c2)cc1
inactive: growth inhibition [1] 29% | inhibition [2] 31% | inhibition [3] -6% | outcome [5] | outcome [6] | outcome [7] | outcome [8]
active: growth inhibition [4] 96%

O=C(N[C@H]1CCN(Cc2ccc(OCCN3CCNCC3)c(Cl)c2)C1)c1ccc(Cl)c(Cl)c1
active: inhibition [2] 50% | growth inhibition [4] 101%
inactive: growth inhibition [1] 5% | inhibition [3] -1% | outcome [5] | outcome [6] | outcome [7] | outcome [8]

O=S(=O)(NCCN1CCCC1)c1cccc(-c2cccc(CNCCc3cccs3)c2)c1
inactive: growth inhibition [1] 45% | inhibition [2] 30% | inhibition [3] 0% | outcome [5] | outcome [6] | outcome [7] | outcome [8]
active: growth inhibition [4] 102%

CCOC(=O)c1cn(CC)c2cc(N3CCCCC3)c(F)cc2c1=O
active: growth inhibition [1] 96% | growth inhibition [4] 97%
inactive: inhibition [2] 0% | inhibition [3] 2% | outcome [5] | outcome [6] | outcome [7] | outcome [8]

FC(F)(F)c1ccc(Nc2nnnc3ccccc23)cc1
inactive: inhibition [2] 3% | inhibition [3] -6% | outcome [5] | outcome [6] | outcome [7] | outcome [8]
active: growth inhibition [1] 82% | growth inhibition [4] 90%

Cc1ccc(OCCCCONC(=O)c2ccccc2)cc1
active: growth inhibition [4] 96%
inactive: growth inhibition [1] 1% | inhibition [2] 6% | inhibition [3] -2% | outcome [5] | outcome [6] | outcome [7] | outcome [8]

O=C(CC1CCCC1)N(Cc1ccc(-c2ccc(CNC3Cc4ccccc4C3)cc2)cc1)CC1CCCCN1 (stereo not given)
inactive: inhibition [2] 41% | inhibition [3] -3% | outcome [5] | outcome [6] | outcome [7] | outcome [8]
active: growth inhibition [1] 86% | growth inhibition [4] 88%

N#CCCN1CCN(Cc2cccc(-c3ccc(-c4nc5ccccc5[nH]4)cc3)c2)CC1
active: growth inhibition [4] 93%
inactive: growth inhibition [1] 20% | inhibition [2] 18% | inhibition [3] -9% | outcome [5] | outcome [6] | outcome [7] | outcome [8]

COc1ccc(Cl)cc1N1CCN(CCCNC(=O)c2ccc(-c3nc4ccncc4[nH]3)c(Br)c2)CC1
inactive: growth inhibition [1] 15% | inhibition [2] 5% | inhibition [3] 4% | outcome [5] | outcome [6] | outcome [7] | outcome [8]
active: growth inhibition [4] 86%

CC1(C)N=C(N)N=C(N)N1c1cccc(Cl)c1
inactive: inhibition [3] -1% | outcome [5] | outcome [6] | outcome [7] | outcome [8]
active: growth inhibition [1] 96% | inhibition [2] 69% | growth inhibition [4] 96%

Cc1[nH]n(-c2cccc(Cl)c2)c(=O)c1-c1ccc(Cl)cc1
active: growth inhibition [4] 99%
inactive: growth inhibition [1] 41% | inhibition [2] 0% | inhibition [3] -8% | outcome [5] | outcome [6] | outcome [7] | outcome [8]

Fc1cccc(C=NNc2ccnc3ccccc23)c1
inactive: inhibition [2] 3% | inhibition [3] 7% | outcome [5] | outcome [6] | outcome [7] | outcome [8]
active: growth inhibition [1] 72% | growth inhibition [4] 103%

CCCCn1c(=N)c(C(=O)NCc2cccnc2)cc2c(=O)n3cccc(C)c3nc21
inactive: growth inhibition [1] 47% | inhibition [2] 7% | inhibition [3] -2% | outcome [5] | outcome [6] | outcome [7] | outcome [8]
active: growth inhibition [4] 101%

O=C(Nc1cccc(C(F)(F)F)c1)NC1CCN(c2ccnc3cc(Cl)ccc23)C1 (stereo not given)
active: growth inhibition [1] 89% | growth inhibition [4] 101%
inactive: inhibition [2] 18% | inhibition [3] 6% | outcome [5] | outcome [6] | outcome [7] | outcome [8]

CC(C)C[C@H](NC(=O)c1cc2ccccc2s1)C(=O)N[C@H]1CCN(Cc2ccc(OC[C@@H]3CCCN3C)c3ccccc23)C1
active: growth inhibition [1] 93% | inhibition [2] 69% | growth inhibition [4] 101%
inactive: inhibition [3] -2% | outcome [5] | outcome [6] | outcome [7] | outcome [8]

CCOC(=O)c1cn(CC)c2cc(N3CCCCCC3)c(F)cc2c1=O
active: growth inhibition [1] 89% | growth inhibition [4] 94%
inactive: inhibition [2] -2% | inhibition [3] 3% | outcome [5] | outcome [6] | outcome [7] | outcome [8]

COc1ccc2nccc([C@@H](O)CN3CCC(NCCOc4cc(F)cc(F)c4)CC3)c2c1
active: growth inhibition [1] 86% | growth inhibition [4] 101%
inactive: inhibition [2] 10% | inhibition [3] -3% | outcome [5] | outcome [6] | outcome [7] | outcome [8]

c1ccc(C23N=C(Nc4nc5ccccc5[nH]4)NC2(c2ccccc2)NC(Nc2nc4ccccc4[nH]2)=N3)cc1 (stereo not given)
active: growth inhibition [1] 89% | growth inhibition [4] 97%
inactive: inhibition [2] 2% | inhibition [3] 3% | outcome [5] | outcome [6] | outcome [7] | outcome [8]

Oc1cc2c(cc1CN1CCN(Cc3ccc(Cl)s3)CC1)CCC2
inactive: inhibition [2] 7% | inhibition [3] -3% | outcome [5] | outcome [6] | outcome [7] | outcome [8]
active: growth inhibition [1] 76% | growth inhibition [4] 98%

CS(=O)(=O)Nc1ccc(-c2cnc3[nH]cc(-c4ccc(C(=O)O)cc4)c3c2)cc1
active: growth inhibition [4] 95%
inactive: growth inhibition [1] 45% | inhibition [2] -15% | inhibition [3] -1% | outcome [5] | outcome [6] | outcome [7] | outcome [8]

COc1ccc2nc(-c3cc(-c4ccc(NC(=O)C(C)C)cc4)cnc3N)[nH]c2c1
inactive: growth inhibition [1] 47% | inhibition [2] 43% | inhibition [3] 3% | outcome [5] | outcome [6] | outcome [7] | outcome [8]
active: growth inhibition [4] 101%

C[C@@H](CC1CCCCC1)OC(=O)N(C)[C@@H]1CCN(C#N)C1
active: growth inhibition [1] 96% | growth inhibition [4] 95%
inactive: inhibition [2] 5% | inhibition [3] 3% | outcome [5] | outcome [6] | outcome [7] | outcome [8]

CC(C)CCN1CCCN(Cc2ccc(C(=O)Nc3ccc(C(C)(C)C)cc3)cc2)CC1
inactive: growth inhibition [1] 12% | inhibition [2] 49% | inhibition [3] -1% | outcome [5] | outcome [6] | outcome [7] | outcome [8]
active: growth inhibition [4] 92%

Cc1c2ccncc2c(C)c2c1[nH]c1cc(Cc3ccccc3)c(O)cc12
inactive: inhibition [3] -4% | outcome [5] | outcome [6] | outcome [7] | outcome [8]
active: growth inhibition [1] 99% | inhibition [2] 99% | growth inhibition [4] 100%

CC(C)(C)Nc1cc(C2CC2)nc(-c2ccccn2)n1
inactive: inhibition [2] -2% | inhibition [3] -1% | outcome [5] | outcome [6] | outcome [7] | outcome [8]
active: growth inhibition [1] 75% | growth inhibition [4] 88%

CC1CCCCC1N(C)C1CCN(CCCNC(=O)C=Cc2ccccc2Cl)CC1 (stereo not given)
inactive: growth inhibition [1] 14% | inhibition [2] 30% | inhibition [3] 3% | outcome [5] | outcome [6] | outcome [7] | outcome [8]
active: growth inhibition [4] 100%

COc1ccc(C2N=C(N)N=C(N)N2OCc2ccccc2)cc1OC (stereo not given)
active: growth inhibition [4] 95%
inactive: growth inhibition [1] 2% | inhibition [2] 1% | inhibition [3] 0% | outcome [5] | outcome [6] | outcome [7] | outcome [8]

O=C(c1ccco1)N1CCN(c2ccc([N+](=O)[O-])c(NC3CC3)c2)CC1
inactive: inhibition [2] -8% | inhibition [3] 0% | outcome [5] | outcome [6] | outcome [7] | outcome [8]
active: growth inhibition [1] 99% | growth inhibition [4] 101%

COc1ccc2nccc([C@@H](O)CN3CCC(NCc4cnc5c(c4)NC(=O)CS5)CC3)c2c1
inactive: growth inhibition [1] 29% | inhibition [2] -15% | inhibition [3] 0% | outcome [5] | outcome [6] | outcome [7] | outcome [8]
active: growth inhibition [4] 87%

O=C(NCc1ccc(Cl)c(Cl)c1)c1ccc(C2CCCN(Cc3ccc4nc[nH]c4c3)C2)cc1 (stereo not given)
active: growth inhibition [1] 83% | growth inhibition [4] 100%
inactive: inhibition [2] 9% | inhibition [3] 3% | outcome [5] | outcome [6] | outcome [7] | outcome [8]

Cc1nn(C)cc1C(C)Nc1nncc(-c2ccc(C(F)(F)F)cc2)n1 (stereo not given)
active: growth inhibition [1] 99% | growth inhibition [4] 100%
inactive: inhibition [2] -3% | inhibition [3] -5% | outcome [5] | outcome [6] | outcome [7] | outcome [8]

CC(Oc1ccc(Cl)cc1)C(=O)Nc1cc(C(F)(F)F)ccc1N1CCOCC1 (stereo not given)
inactive: inhibition [2] 14% | inhibition [3] -6% | outcome [5] | outcome [6] | outcome [7] | outcome [8]
active: growth inhibition [1] 97% | growth inhibition [4] 97%

CCCCCOc1c(CCC)cc(Cc2cnc(N)nc2N)cc1CCC
active: inhibition [2] 58% | growth inhibition [4] 94%
inactive: growth inhibition [1] -3% | inhibition [3] -2% | outcome [5] | outcome [6] | outcome [7] | outcome [8]

COc1ccc(C(=O)Nc2ccc(Cl)cc2C(=O)Nc2ccncc2)cc1
inactive: growth inhibition [1] 29% | inhibition [2] 7% | inhibition [3] 1% | outcome [5] | outcome [6] | outcome [7] | outcome [8]
active: growth inhibition [4] 91%

CC1(C)N=C(N)N=C(N)N1OCOc1cc(Cl)c(Cl)cc1Cl
active: growth inhibition [1] 98% | inhibition [2] 66% | growth inhibition [4] 96%
inactive: inhibition [3] -3% | outcome [5] | outcome [6] | outcome [7] | outcome [8]

Cn1nc(C(F)(F)F)c(-c2ccc(Br)cc2)c1NC(=O)Cc1ccccc1F
inactive: inhibition [2] 6% | inhibition [3] -1% | outcome [5] | outcome [6] | outcome [7] | outcome [8]
active: growth inhibition [1] 100% | growth inhibition [4] 102%

COc1ccc(C2CC(c3ccccc3)=NN2C(=O)c2ccc(Br)o2)cc1 (stereo not given)
active: growth inhibition [4] 96%
inactive: growth inhibition [1] 45% | inhibition [2] 6% | inhibition [3] -6% | outcome [5] | outcome [6] | outcome [7] | outcome [8]

CN1CCCN(Cc2cccc(-c3cccc(NS(=O)(=O)c4cccc5cccnc45)c3)c2)CC1
active: growth inhibition [1] 74% | growth inhibition [4] 97%
inactive: inhibition [2] 21% | inhibition [3] -6% | outcome [5] | outcome [6] | outcome [7] | outcome [8]
